Results published in PubChem BioAssay (Tox21).
Inconclusive results are not listed. Calls of active or inactive are those of the source. Unless noted, calls follow the shape of the dose curve; as a rule, active = well fitted curve in the direction sought with a large enough effect in the repeat runs; inconclusive = weak or mixed curves; inactive = no such curve, though single readings can be large; an effect the other way counts as inactive or inconclusive.

Columns and labels:
[1] = qHTS assay to identify small molecule that activate the aryl hydrocarbon receptor (AhR) signaling pathway - cell viability counter screen (AID 743086);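 also: HepG2 liver cells carrying the AhR DRE luciferase reporter; series mostly up to about 70 µM; nearly all actives have a fitted effect of over 45% in size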
In short: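 HepG2-AhR-luc (HG2L7.5c1) cells, 4000/well, were preincubated 5 h at 37C, exposed to compound in qHTS format for 24 hr at 37C, then given CellTiter-Fluor for 30 min; viability was read as fluorescence in the reporter wells.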

[2] = molecular target: Peroxisome proliferator-activated receptor gamma (Homo sapiens) (UniProt P37231); assay: qHTS assay to identify small molecule agonists of the peroxisome proliferator-activated receptor gamma (PPARg) signaling pathway (AID 743094; active = well fitted activation curve with a large enough effect in the signal ratio in the repeat runs, not every such curve was filed as active; the % refers to the signal ratio)
Chain of Peroxisome proliferator-activated receptor gamma (Homo sapiens) (P37231 whole entry, looked up): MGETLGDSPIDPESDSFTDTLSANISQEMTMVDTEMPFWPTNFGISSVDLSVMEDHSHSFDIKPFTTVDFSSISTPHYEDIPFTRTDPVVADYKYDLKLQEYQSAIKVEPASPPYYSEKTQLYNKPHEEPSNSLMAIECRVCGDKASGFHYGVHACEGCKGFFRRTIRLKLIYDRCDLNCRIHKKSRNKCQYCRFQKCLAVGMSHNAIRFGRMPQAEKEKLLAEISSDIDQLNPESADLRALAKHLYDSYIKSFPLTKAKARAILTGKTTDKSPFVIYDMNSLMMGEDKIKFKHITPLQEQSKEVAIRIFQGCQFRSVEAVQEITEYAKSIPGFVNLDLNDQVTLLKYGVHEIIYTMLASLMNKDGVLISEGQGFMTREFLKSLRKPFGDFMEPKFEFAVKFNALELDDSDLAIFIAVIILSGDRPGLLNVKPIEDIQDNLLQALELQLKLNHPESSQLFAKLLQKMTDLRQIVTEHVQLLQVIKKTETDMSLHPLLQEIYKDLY
In short: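 Cells from the PPARg UAS-bla HEK293H line are plated and incubated 5 h at 37C. Compounds in DMSO are pinned in and left 17 h at 37C. LiveBLAzer B/G substrate is then added for 1 h at room temperature before fluorescence is measured.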

[3] = qHTS assay to identify small molecule antagonists of the peroxisome proliferator-activated receptor gamma (PPARg) signaling pathway - cell viability counter screen (AID 743194); also: nearly all actives have a fitted effect of over 55% in size
In short: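 PPARg-UAS-bla HEK293H cells were plated, rested 5 h at 37 C, then treated with compounds plus rosiglitazone (50 nM final) for 17 h at 37 C; viability was then read by CellTiter-Glo luminescence after 30 min at room temperature.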

[4] = qHTS assay for small molecule agonists of the antioxidant response element (ARE) signaling pathway (AID 743202; active = well fitted activation curve with a large enough effect in the signal ratio in the repeat runs, not every such curve was filed as active; the % refers to the signal ratio)
In short: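 Steps: seed ARE-bla HepG2 cells (2,000/well); incubate 5 h at 37 C; add compounds by pin tool; incubate 16 h at 37 C; add FRET substrate; read fluorescence after 2 h at RT.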

[5] = qHTS assay for small molecule agonists of the antioxidant response element (ARE) signaling pathway - cell viability counter screen (AID 743203; calls by dose curve; also: nearly all actives have a fitted effect of over 55% in size)
In short: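 Cytotoxicity was tested in parallel with the ARE reporter screen. ARE-bla HepG2 cells were exposed to compounds for 16 hrs, and viability was taken from CellTiter-Glo luminescence.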

[6] = qHTS assay for small molecule activators of the heat shock response signaling pathway - cell viability counter screen (AID 743209); also: nearly all actives have a fitted effect of over 50% in size
In short: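 Cytotoxicity counter screen run in parallel with the HSE beta-lactamase reporter, using the same wells. HeLa HSE-bla cells received compound for 5 h at 37 C; ATP-based CellTiter-Glo luminescence was measured after 30 min at room temperature.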

[7] = qHTS assay to identify small molecule agonists of the peroxisome proliferator-activated receptor delta (PPARd) signaling pathway - cell viability counter screen (AID 743211); also: nearly all actives have a fitted effect of over 55% in size
In short: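 PPARd-bla HEK293H cells (UAS-beta-lactamase reporter) were treated with compounds for 17 h at 37 C. Viability was then read in the same wells by CellTiter-Glo luminescence after 30 min at room temperature.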

[8] = qHTS assay to identify small molecule agonists of the farnesoid-X-receptor (FXR) signaling pathway - cell viability counter screen (AID 743218); also: nearly all actives have a fitted effect of over 45% in size
In short: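 Cells were seeded, left 5 h at 37 C and 5% CO2, then dosed with compound in DMSO for 16 h. After the beta-lactamase FRET read, CellTiter-Glo was added and luminescence measured 30 min later.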

[9] = qHTS assay to identify small molecule antagonists of the farnesoid-X-receptor (FXR) signaling pathway - cell viability counter screen (AID 743221; active = well fitted cell-killing curve with a large enough effect in the repeat runs, not every such curve was filed as active; also: nearly all actives have a fitted effect of over 50% in size)
In short: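 FXR-UAS-bla HEK 293T cells were treated with test compounds plus chenodeoxycholic acid (50 uM final) for 16 h at 37 C. Cell viability in the same wells was then read as CellTiter-Glo luminescence after 30 min at room temperature.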

[10] = molecular target: Vitamin D3 receptor (Homo sapiens) (UniProt P11473); assay: qHTS assay to identify small molecule agonists of the vitamin D receptor (VDR) signaling pathway (AID 743222; calls by dose curve)
Chain of Vitamin D3 receptor (Homo sapiens) (P11473 whole entry, looked up): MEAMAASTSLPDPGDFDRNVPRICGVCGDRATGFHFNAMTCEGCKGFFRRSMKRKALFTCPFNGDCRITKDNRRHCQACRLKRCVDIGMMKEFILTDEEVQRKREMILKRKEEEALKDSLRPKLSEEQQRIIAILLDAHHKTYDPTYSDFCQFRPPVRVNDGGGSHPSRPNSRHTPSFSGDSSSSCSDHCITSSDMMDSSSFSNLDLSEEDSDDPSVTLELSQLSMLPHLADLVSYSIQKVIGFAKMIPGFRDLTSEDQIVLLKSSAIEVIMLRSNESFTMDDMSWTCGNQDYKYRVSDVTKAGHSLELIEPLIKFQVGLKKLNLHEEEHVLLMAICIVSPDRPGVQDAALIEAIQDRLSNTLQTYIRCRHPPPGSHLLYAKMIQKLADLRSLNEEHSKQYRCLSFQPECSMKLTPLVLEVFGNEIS
In short: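 Cells carrying a VDR-driven beta-lactamase reporter are seeded at 2,000 per well and rested 4 h. Compounds in DMSO are added for 16 h at 37C, and FRET substrate fluorescence is measured after 2 h at room temperature.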

[11] = molecular target: Vitamin D3 receptor (Homo sapiens) (UniProt P11473); assay: qHTS assay to identify small molecule antagonists of the vitamin D receptor (VDR) signaling pathway (AID 743223; active = well fitted inhibition curve with a large enough effect in the signal ratio in the repeat runs, not every such curve was filed as active; the % refers to the signal ratio)
In short: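 VDR-bla cells were plated, incubated 4 h at 37C, then given compound and 1alpha,25-dihydroxyvitamin D3 (3 nM final). After 16 h at 37C, LiveBLAzer B/G FRET substrate was added for 2 h at room temperature and fluorescence read.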

[12] = qHTS assay to identify small molecule agonists of the vitamin D receptor (VDR) signaling pathway - cell viability counter screen (AID 743224); also: series mostly up to about 63 µM; nearly all actives have a fitted effect of over 50% in size
In short: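 Cells: VDR-bla, 2,000/well, settled 4 h. Treatment: compounds in DMSO, 16 h, 37C/5% CO2. Readout: CellTiter-Glo luminescence after 30 min RT.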

[13] = qHTS assay to identify small molecule antagonists of the vitamin D receptor (VDR) signaling pathway - cell viability counter screen (AID 743225); also: nearly all actives have a fitted effect of over 50% in size
In short: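 VDR-bla HEK 293T cells, 4 h pre-incubation at 37C, then compound plus 1-alpha,25-dihydroxyvitamin D3 (3 nM final) for 16 h. After the beta-lactamase FRET read, CellTiter-Glo was added to the same wells; luminescence after 30 min at room temperature.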

[14] = molecular target: Peroxisome proliferator-activated receptor delta (Homo sapiens) (UniProt Q03181); assay: qHTS assay to identify small molecule antagonists of the peroxisome proliferator-activated receptor delta (PPARd) signaling pathway (AID 743215; active = well fitted inhibition curve with a large enough effect in the signal ratio in the repeat runs, not every such curve was filed as active; the % refers to the signal ratio;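 also: cells stimulated with agonist L165041 at 300 nM final during compound exposure; series mostly up to about 62 µM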)
Chain of Peroxisome proliferator-activated receptor delta (Homo sapiens) (Q03181 whole entry, looked up): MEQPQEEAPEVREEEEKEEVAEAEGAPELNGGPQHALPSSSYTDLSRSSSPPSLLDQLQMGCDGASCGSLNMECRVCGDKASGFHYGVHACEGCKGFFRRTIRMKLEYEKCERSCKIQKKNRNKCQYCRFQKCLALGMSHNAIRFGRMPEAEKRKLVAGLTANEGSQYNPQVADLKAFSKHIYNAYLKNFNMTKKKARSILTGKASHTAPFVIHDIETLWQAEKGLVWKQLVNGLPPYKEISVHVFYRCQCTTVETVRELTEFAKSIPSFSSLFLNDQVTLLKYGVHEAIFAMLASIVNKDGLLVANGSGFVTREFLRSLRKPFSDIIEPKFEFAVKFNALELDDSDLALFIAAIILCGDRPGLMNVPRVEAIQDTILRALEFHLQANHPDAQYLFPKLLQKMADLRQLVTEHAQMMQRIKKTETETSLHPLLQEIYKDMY
In short: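 Cells: HEK293H with a UAS-driven beta-lactamase reporter responsive to PPARd. Compounds were co-added with L165041 (300 nM, final) and incubated 17 h at 37 C before a 2 h room-temperature FRET substrate step and fluorescence reading.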

[15] = molecular target: Peroxisome proliferator-activated receptor delta (Homo sapiens) (UniProt Q03181); assay: qHTS assay to identify small molecule agonists of the peroxisome proliferator-activated receptor delta (PPARd) signaling pathway (AID 743212; calls by dose curve)
In short: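 Cells expressing a UAS-driven beta-lactamase reporter (PPARd-bla HEK293H) were given test compounds after a 5 h settle and kept at 37 C. Reporter activity was then measured as FRET fluorescence using LiveBLAzer B/G substrate.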

[16] = molecular target: Bile acid receptor (Homo sapiens) (UniProt Q96RI1); assay: qHTS assay to identify small molecule antagonists of the farnesoid-X-receptor (FXR) signaling pathway (AID 743217; active = well fitted inhibition curve with a large enough effect in the signal ratio in the repeat runs, not every such curve was filed as active; the % refers to the signal ratio)
Chain of Bile acid receptor (Homo sapiens) (Q96RI1 whole entry, looked up): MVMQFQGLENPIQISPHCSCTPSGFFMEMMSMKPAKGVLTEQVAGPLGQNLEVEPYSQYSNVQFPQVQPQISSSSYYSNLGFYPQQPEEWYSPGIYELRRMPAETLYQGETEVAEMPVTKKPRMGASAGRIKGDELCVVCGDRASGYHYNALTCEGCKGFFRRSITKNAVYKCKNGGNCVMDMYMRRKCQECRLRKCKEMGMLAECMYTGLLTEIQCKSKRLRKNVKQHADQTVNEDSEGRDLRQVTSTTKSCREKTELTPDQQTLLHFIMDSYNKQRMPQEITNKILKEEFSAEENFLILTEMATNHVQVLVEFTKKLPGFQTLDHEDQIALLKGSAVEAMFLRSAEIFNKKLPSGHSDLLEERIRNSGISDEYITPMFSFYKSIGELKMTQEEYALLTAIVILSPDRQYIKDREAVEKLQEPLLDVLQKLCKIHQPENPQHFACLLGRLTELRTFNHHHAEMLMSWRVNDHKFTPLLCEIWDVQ
In short: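 Cells carrying a UAS-driven beta-lactamase reporter (GeneBLAzer FXR-UAS-bla HEK 293T) were plated and rested 5 h at 37 °C. Compounds in DMSO were added alongside chenodeoxycholic acid agonist at 50 uM final and left 16 h at 37 °C before FRET substrate readout.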

[17] = qHTS assay for small molecule activators of the heat shock response signaling pathway (AID 743210; active = well fitted activation curve with a large enough effect in the signal ratio in the repeat runs, with a control signal flat, not every such curve was filed as active; the % refers to the signal ratio;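 also: HeLa cells with beta-lactamase reporter driven by heat shock elements; series mostly up to about 63 µM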)
In short: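 Activation of heat shock element-controlled beta-lactamase expression is measured in HeLa cells by LiveBLAzer FRET fluorescence, with compound exposure lasting 5 h at 37 C and substrate loading 2.5 h at room temperature.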

[18] = molecular target: Bile acid receptor (Homo sapiens) (UniProt Q96RI1); assay: qHTS assay to identify small molecule agonists of the farnesoid-X-receptor (FXR) signaling pathway (AID 743220; active = well fitted activation curve with a large enough effect in the signal ratio in the repeat runs, not every such curve was filed as active; the % refers to the signal ratio)
In short: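 FXR-UAS-bla HEK 293T cells carrying a UAS-driven beta-lactamase reporter were plated for 5 h at 37C/5% CO2, then exposed to DMSO-dissolved Tox21 10K compounds for 16 h at 37C. A LiveBLAzer B/G FRET substrate was loaded for 2 h at room temperature before fluorescence reading.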

[19] = qHTS assay to identify small molecule antagonists of the peroxisome proliferator-activated receptor delta (PPARd) signaling pathway - cell viability counter screen (AID 743213); also: nearly all actives have a fitted effect of over 50% in size
In short: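 PPARd-bla HEK293H cells were treated with compounds plus agonist L165041 (300 nM final) for 17 h at 37 C. Viability was then read in the same wells by CellTiter-Glo luminescence after 30 min at room temperature.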
% is scaled to controls: 0 for no effect and ±100 for the full control effect.

ClC(Cl)(Cl)c1ccc(C(Cl)(Cl)Cl)cc1
inactive: Potency [1] | Potency [2] | Potency [3] | Potency [4] | Potency [5] | Potency [6] | Potency [7] | Potency [8] | Potency [9] | outcome [10] | Potency [11] | Potency [12] | Potency [13]

CCCCCC(CO)CCC (centres undefined)
inactive: Potency [1] | Potency [2] | Potency [3] | Potency [4] | Potency [5] | Potency [6] | Potency [7] | outcome [14] | Potency [8] | outcome [10] | Potency [11] | Potency [12] | Potency [13]

Cn1c(=O)c2c(ncn2CC(O)CO)n(C)c1=O (centres undefined)
inactive: Potency [1] | Potency [2] | Potency [3] | Potency [4] | Potency [5] | Potency [6] | Potency [7] | outcome [15] | outcome [14] | outcome [16] | Potency [9] | outcome [10] | Potency [12] | Potency [13]

COc1ccccc1OC(=O)Oc1ccccc1OC
inactive: Potency [1] | Potency [2] | Potency [3] | Potency [4] | Potency [5] | outcome [17] | Potency [7] | Potency [8] | Potency [9] | outcome [10] | Potency [11] | Potency [12] | Potency [13]

CCCCCC/C=C/C=O
inactive: Potency [1] | Potency [2] | Potency [3] | Potency [4] | Potency [5] | Potency [6] | Potency [8] | Potency [9] | Potency [12] | Potency [13]

CCCCCCCCCO
inactive: Potency [1] | Potency [2] | Potency [3] | Potency [5] | Potency [6] | outcome [17] | Potency [7] | outcome [16] | Potency [8] | outcome [18] | outcome [10] | Potency [11] | Potency [12] | Potency [13]

NC[C@H]1O[C@H](O[C@H]2[C@H](O)[C@@H](O[C@H]3O[C@H](CO)[C@@H](O)[C@H](N)[C@H]3O)[C@H](N)C[C@@H]2N)[C@H](O)[C@@H](O)[C@@H]1O
inactive: Potency [1] | Potency [2] | activity change, negative = cytotoxicity [3] -17.2% [at 5.95 µM] | activation [4] 4.43% [at 8.36 µM] | viability change, negative = cytotoxic [5] 7.86% [at 8.36 µM] | activity change, negative = cytotoxicity [6] 5.37% [at 5.95 µM] | activity change, negative = cytotoxicity [7] -7.03% [at 5.95 µM] | activation [15] -4.29% [at 5.95 µM] | ratio activity, negative = inhibition [14] 3.27% [at 6.26 µM] | viability change, negative = cytotoxic [8] 5.82% [at 5.95 µM] | activation [10] -7.13% [at 6.01 µM] | activity change, negative = inhibition [11] 5.88% [at 6.95 µM] | activity change, negative = cytotoxicity [12] -10.2% [at 5.95 µM] | viability change, negative = cytotoxic [13] 9.2% [at 6.95 µM]

O=C(Cl)c1c(Cl)cccc1Cl
inactive: Potency [1] | Potency [2] | Potency [3] | Potency [4] | Potency [5] | Potency [6] | outcome [17] | Potency [7] | Potency [19] | outcome [14] | Potency [8] | Potency [9] | outcome [10] | Potency [11] | Potency [12]

CN1CCC(OC(c2ccccc2)c2ccccc2)CC1
inactive: Potency [1] | Potency [2] | Potency [3] | Potency [4] | Potency [5] | Potency [6] | outcome [17] | Potency [7] | outcome [15] | outcome [16] | Potency [8] | outcome [18] | Potency [9] | outcome [10] | Potency [12] | Potency [13]

CC1=CCC(C(C)C)C=C1 (centres undefined)
inactive: Potency [1] | Potency [2] | Potency [3] | Potency [5] | Potency [6] | outcome [17] | Potency [7] | Potency [19] | Potency [8] | Potency [9] | Potency [12] | Potency [13]
